# RECQ1 inh = inhibitors of human RECQ1 DNA helicase. Potency, µM (highest dose often 57.3 µM), without a hit: at the top dose activity, negative = inhibition, usual class: inhibitors. P46063. RECQ1 DNA unwinding, red fluorescence kinetic read. hit rate 0.54% among 240,000. AID 2549;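 note: plate controls were vehicle for no effect and no enzyme for full effect; nearly all actives have a fitted effect of over 30% in size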
#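 50 nM RECQ1T1 preincubated 15 min with compound in Tris pH 8.0 buffer with MgCl2, DTT, Tween-20 and 2.5 ug/ml poly(dI-dC); started with 200 nM TAMRA/BHQ-2 forked duplex and 2 mM ATP. Unwinding read as fluorescence (525/598 nm), two reads 2 h apart.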
# FEN1 inh = human FEN1 inhibition. P39748. Recombinant FEN1 flap cleavage, fluorescence, 15 min. Potency, µM (highest dose often 114 µM), without a hit: at the top dose activity change, negative = inhibition, actives largely listed as inhibitors. hit rate 0.35% among 390,000. AID 588795; note: % is set by controls: 0 for no effect and ±100 for the full control effect; nearly all actives have a fitted effect of over 65% in size
#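 In this screen, 50 nM flap DNA substrate was added to 10 nM FEN1 pretreated with compound for 15 min at room temperature; cleavage was followed with reads at 0 and 15 min, and Hill fitting gave concentration–response parameters.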
# L3MBTL1 inh-1 = blocks human L3MBTL1; Q9Y468; AlphaScreen L3MBTL1–H3K9me1 peptide binding; Potency, µM (highest dose often 57.1 µM), for inactives: top-dose activity, negative = inhibition, hits mostly inhibitors; hit rate 0.66% among 230,000; note: % is set by controls: 0 for no effect and ±100 for the full control effect; nearly all actives have a fitted effect of over 60% in size
# Target sequence (Q9Y468 whole entry, looked up): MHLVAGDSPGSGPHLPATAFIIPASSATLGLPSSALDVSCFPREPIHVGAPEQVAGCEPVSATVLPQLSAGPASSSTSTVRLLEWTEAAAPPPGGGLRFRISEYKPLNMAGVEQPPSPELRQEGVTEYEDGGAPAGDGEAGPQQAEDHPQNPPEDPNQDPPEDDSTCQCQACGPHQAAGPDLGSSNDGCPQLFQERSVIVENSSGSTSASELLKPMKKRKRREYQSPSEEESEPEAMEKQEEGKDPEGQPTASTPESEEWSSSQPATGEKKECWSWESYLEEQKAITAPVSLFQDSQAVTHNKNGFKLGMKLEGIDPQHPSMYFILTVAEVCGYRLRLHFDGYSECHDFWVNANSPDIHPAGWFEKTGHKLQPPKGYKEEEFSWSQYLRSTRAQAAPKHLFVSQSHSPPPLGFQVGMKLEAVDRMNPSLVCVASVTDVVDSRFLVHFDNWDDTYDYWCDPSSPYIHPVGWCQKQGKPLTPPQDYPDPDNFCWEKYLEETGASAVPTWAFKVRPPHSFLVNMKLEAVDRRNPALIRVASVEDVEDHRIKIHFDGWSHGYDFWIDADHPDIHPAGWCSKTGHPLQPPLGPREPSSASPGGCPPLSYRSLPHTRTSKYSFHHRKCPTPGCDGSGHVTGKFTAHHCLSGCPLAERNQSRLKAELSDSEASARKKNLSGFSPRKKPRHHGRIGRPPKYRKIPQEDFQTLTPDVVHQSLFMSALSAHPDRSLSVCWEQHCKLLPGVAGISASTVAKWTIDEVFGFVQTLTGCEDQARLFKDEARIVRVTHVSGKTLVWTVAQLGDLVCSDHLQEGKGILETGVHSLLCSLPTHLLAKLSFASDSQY
#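 Displacement of a biotinylated histone H3(1-15) peptide monomethylated at Lys9 (75 nM) from L3MBTL1 (50 nM) was measured by AlphaScreen after a 30 min room-temperature compound incubation; cefsulodin titration served as intraplate control.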
# WRN inhibitor = WRN helicase (human) inhibition; Potency, µM (titrated, usually from 114 µM), without a hit: at the highest dose activity change, negative = inhibition, hits mostly inhibitors; AID 651768; WRN helicase unwinding, fluorescent forked duplex, kinetic; hit rate 0.46% among 360,000; Q14191; note: % is set by controls: 0 for no effect and ±100 for the full control effect; nearly all actives have a fitted effect of over 55% in size
#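 Kinetic red-fluorescence monitoring (525/598 nm) tracks WRN helicase activity after 100 nM fluorophore-quencher forked duplex and 2 mM ATP are added to 20 nM enzyme pretreated 15 min at room temperature with compound.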
# BLM inh = Bloom syndrome helicase (human) inhibition; hit rate 0.2% among 350,000; Potency, µM (series often up to 56.1 µM), for inactives: at the top dose activity change, negative = inhibition, actives largely listed as inhibitors; recombinant BLM DNA unwinding, fluorescence dequenching; P54132;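 note: plate controls were vehicle for no effect and no enzyme for full effect; nearly all actives have a fitted effect of over 35% in size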
# L3MBTL1 inh-2 = blocks human L3MBTL1 methyl-lysine binding; L3MBTL1 methyl-lysine binding inhibition, biochemical qHTS; hit rate 91% among 500; Potency, µM, usual class: inhibitors; shares compounds with L3MBTL1 inh-1; note: nearly all actives have a fitted effect of over 70% in size
# L3MBTL1 ctr = AlphaScreen signal inhibition, L3MBTL1 hit counter-screen; shares compounds with L3MBTL1 inh-1; AlphaScreen counterscreen, signal inhibition; Potency, µM (series often up to 57.1 µM), for the others: at the top dose activity change, negative = inhibition, hits mostly inhibitors; 500 tested, under 10 active; note: 0% is about no effect
# * = called active by the depositor; i = inactive; ? = inconclusive; . = not tested or not shown; [ ] = another dose, or the depositor's remark. An excerpt weighted towards active compounds, which were near 0.99% of everything screened. Calls come from the whole dose curve; as a rule, active = well fitted curve in the direction sought with a large enough effect; inconclusive = small, poorly fitted or top-dose-only effect, or another doubt; inactive = no such curve, though single readings can be large; an effect the other way counts as inactive or inconclusive. Potency is the fitted concentration of half-maximal effect.
SMILES,RECQ1 inh,FEN1 inh,L3MBTL1 inh-1,WRN inhibitor,BLM inh,L3MBTL1 inh-2,L3MBTL1 ctr
CC(=O)c1ccccc1Oc1cc(NN2CCCCC2)c([N+](=O)[O-])cc1[N+](=O)[O-],.,0.2%,20µM*,-0.8%[11.6 µM],-4.0%,26.7*,?
O=C(Oc1c(CN2CCOCC2)cc(Cl)c2cccnc12)c1ccccc1Br,-4.3%,-23.9%,31.6µM*,-7.6%,-5.4%,23.8*,1.7%
O=C(N/N=C/c1ccc(Cl)cc1Cl)c1ccncc1,.,-1.0%,-4.7%,0.0%,-0.6%,.,.
N#CC(C#N)=Cc1cccn1-c1ccc(C(=O)O)cc1,25.1µM*,-16.6%,2µM*,56.2µM*,-5.4%,2.99*,15.9%
CCCC1Nc2ccc(C(=O)O)cc2C2C=CCC12 (centres undefined),i,?,10µM*,?,0.5%,3.77*,-20.4%
CCCOc1ccc(C(F)(F)F)cc1NC(=O)C1CC(=O)N(Cc2ccco2)C1 (centres undefined),.,-7.9%,-5.9%,-0.9%,.,.,.
CC(C)C1Nc2ccc(C(=O)O)cc2C2C=CCC21 (centres undefined),13.0%,?,4.47µM*,50.1µM*,-6.6%,2.99*,-20.0%
Cc1ccc(NC(=O)CN2C(=O)N/C(=C/c3cc(C)n(-c4cccc(C(=O)O)c4)c3C)C2=O)cc1,?,-3.1%,25.1µM*,?,-6.2%,16.8*,-13.4%
CCOC(=O)CNS(=O)(=O)c1cc(-c2nn(C)c(=O)c3ccccc23)ccc1C,-3.1%,-0.3%,28.2µM*,-29.2%,1.2%,?,?
NC(=O)c1sc2nc3c(c(-c4ccco4)c2c1N)CCC3,1.6%,-23.6%,?,-29.9%,-26.3%,.,.
CC1SCC(=NOCc2ccccc2)CS1 (centres undefined),-2.6%,2.0%,7.2%,-6.1%,-3.8%,.,.
Cc1ccc(/C=C/C(=O)N2CCc3ccccc32)o1,?,-17.6%,31.6µM*,?,?,5.97*,-1.1%
COc1ccc(Cl)cc1NC(=O)COC(=O)c1cc(NS(=O)(=O)c2cccs2)ccc1O,0.0%,-30.1%,39.8µM*,-24.2%,-11.3%,?,6.0%
N#Cc1cc2c(nc1SCC(=O)N1CCOCC1)CCCCC2,i,7.5%,.,1.8%,0.8%,.,.
Cc1cc(S(=O)(=O)n2cnc3cc([N+](=O)[O-])ccc32)ccc1Cl,-10.9%,-3.0%,38.1%,7.0%,-11.7%,.,.
Cc1ccccc1-c1cnc(C(O)c2ccc(F)cc2)[nH]1 (centres undefined),.,.,.,-3.5%,.,.,.
CCCN1CCN(c2ncnc3c2nnn3Cc2ccccc2)CC1,-6.0%,0.1%,.,-8.6%,2.0%,.,.
Cc1ccc2oc(-c3ccccc3)cc(=O)c2c1,-9.2%,.,.,.,-13.7%,.,.
O=C1c2ccccc2C(=O)N1Nc1ccccc1,6.4%,2.5%,-4.8%,-19.7%,-1.6%,.,.
Cc1ccc(S(=O)(=O)Cc2ccc(C(=O)N3CCN(Cc4ccccc4)CC3)o2)cc1,i,.,31.6µM*,.,-26.5%,15*,3.0%
O=C(CSc1cccc2cccnc12)Nc1ccc(S(=O)(=O)N2CCOCC2)cc1,0.7%,-8.2%,22.4µM*,-8.2%,0.3%,?,?
Cc1ccnc(NS(=O)(=O)c2ccc(NC(=O)Cc3ccc(F)cc3)cc2)n1,.,-2.7%,.,2.2%,1.4%,.,.
CCOC(=O)c1c(-c2ccco2)csc1NC(=O)COC(=O)c1cnc(C)cn1,.,-14.0%,31.6µM*,-29.8%,.,23.8*,-0.2%
Cc1cc(Br)ccc1NC(=O)C(NS(=O)(=O)c1cccs1)c1ccccc1 (centres undefined),.,-0.5%,.,.,-3.8%,.,.
CCOc1ccc(OCCCC(=O)N2CCN(S(=O)(=O)c3ccc(Cl)cc3)CC2)cc1,.,3.8%,31.6µM*,3.2%,.,26.7*,-0.2%
c1ccc2c(c1)OCC(c1nn3c(Cn4nnc5ccccc54)nnc3s1)O2 (centres undefined),-8.6%,-2.7%,35.5µM*,-33.0%[57.1 µM],-5.6%,?,6.0%

# Screens deposited in PubChem by National Center for Advancing Translational Sciences (NCATS).
